Read-outs that look alike come from different tables or passages of the source.

Common to all, as to parameters: species or system human, MV4-11 + K-562 + COLO205 + SK-N-BE2 + OVCAR-8
Experiment [1] has as its system ACVR1B. Particulars: read-out: apparent Kd, n = 1.
Experiment [2] relates to ADCK1. To be noted: read-out: apparent Kd; compound concentrations:100 nM and 1000 nM (sheet 'Samples'); n = 1.
Experiment [3] deals with PIK3CA. To be noted: read-out: apparent Kd; compound concentrations:100 nM and 1000 nM (sheet 'Samples'); n = 1.
For experiment [4], the system named is PIK3CD. Particulars: read-out: apparent Kd; compound concentrations:100 nM and 1000 nM (sheet 'Samples'); n = 1.
The test system of experiment [5] is PKN1. Particulars: read-out: apparent Kd; compound concentrations:100 nM and 1000 nM (sheet 'Samples'); n = 1.
Experiment [6] deals with PKN2. To be noted: read-out: apparent Kd; compound concentrations:100 nM and 1000 nM (sheet 'Samples'); n = 1.
For experiment [7], the system named is RAB5C. To be noted: read-out: apparent Kd; compound concentrations:100 nM and 1000 nM (sheet 'Samples'); n = 1.
Experiment [8] relates to TTN. Particulars: read-out: apparent Kd; compound concentrations:100 nM and 1000 nM (sheet 'Samples'); n = 1.
The subject of experiment [9] is CIT. Particulars: read-out: apparent Kd; compound concentrations:100 nM and 1000 nM (sheet 'Samples'); n = 1.
For experiment [10], the system named is CSNK1D. Particulars: read-out: apparent Kd; compound concentrations:100 nM and 1000 nM (sheet 'Samples'); n = 1.
The test system of experiment [11] is CSNK1E. Particulars: read-out: apparent Kd; compound concentrations:100 nM and 1000 nM (sheet 'Samples'); n = 1.
Experiment [12] deals with MAP4K2. To be noted: read-out: apparent Kd; compound concentrations:100 nM and 1000 nM (sheet 'Samples'); n = 1.
In experiment [13] the test system is MAPK14. To be noted: read-out: apparent Kd; compound concentrations:100 nM and 1000 nM (sheet 'Samples'); n = 1.
Experiment [14] has as its system PKN3. To be noted: read-out: apparent Kd; compound concentrations:100 nM and 1000 nM (sheet 'Samples'); n = 1.
Experiment [15] deals with PRKD2. Particulars: read-out: apparent Kd; compound concentrations:100 nM and 1000 nM (sheet 'Samples'); n = 1.
Experiment [16] deals with PRKD3. Particulars: read-out: apparent Kd; compound concentrations:100 nM and 1000 nM (sheet 'Samples'); n = 1.
For experiment [17], the system named is RIPK2. To be noted: read-out: apparent Kd, n = 1.
The subject of experiment [18] is TESK2. Particulars: read-out: apparent Kd; compound concentrations:100 nM and 1000 nM (sheet 'Samples'); n = 1.
Experiment [19] deals with TGFBR2. Particulars: read-out: apparent Kd, n = 1.
The subject of experiment [20] is ACVR1. To be noted: read-out: apparent Kd; compound concentrations: 100 nM and 1000 nM (sheet 'Samples'), CATDS: 5.3500871089908003E-2; n = 1.
Experiment [21] deals with ACVR2B. To be noted: read-out: apparent Kd; compound concentrations: 100 nM and 1000 nM (sheet 'Samples'), CATDS: 0.67080964654625497; n = 1.
Experiment [22] relates to BCR. Particulars: read-out: apparent Kd; compound concentrations: 100 nM and 1000 nM (sheet 'Samples'), CATDS: 8.1652957748264393E-2; n = 1.
Experiment [23] has as its system BMPR1B. Particulars: read-out: apparent Kd; compound concentrations: 100 nM and 1000 nM (sheet 'Samples'), CATDS: 7.3247906456106002E-2; n = 1.
Experiment [24] relates to CDC7. Particulars: read-out: apparent Kd; compound concentrations: 100 nM and 1000 nM (sheet 'Samples'), CATDS: 4.9206883035311198E-2; n = 1.
Experiment [25] has as its system CDK4. Particulars: read-out: apparent Kd; compound concentrations: 100 nM and 1000 nM (sheet 'Samples'), CATDS: 4.8870042780869302E-2; n = 1.
Experiment [26] deals with EPHA1. To be noted: read-out: apparent Kd; compound concentrations: 100 nM and 1000 nM (sheet 'Samples'), CATDS: 7.9880542471912896E-2; n = 1.
For experiment [27], the system named is GAK. To be noted: read-out: apparent Kd; compound concentrations: 100 nM and 1000 nM (sheet 'Samples'), CATDS: 0.131761231196901; n = 1.
The subject of experiment [28] is MAP2K1. To be noted: read-out: apparent Kd; compound concentrations: 100 nM and 1000 nM (sheet 'Samples'), CATDS: 4.7289887756517802E-2; n = 1.
For experiment [29], the system named is NLK. To be noted: read-out: apparent Kd; compound concentrations: 100 nM and 1000 nM (sheet 'Samples'), CATDS: 5.29869352744404E-2; n = 1.
In experiment [30] the test system is RIPK3. Particulars: read-out: apparent Kd; compound concentrations: 100 nM and 1000 nM (sheet 'Samples'), CATDS: 5.9537511979901002E-2; n = 1.
In experiment [31] the test system is CDC42. To be noted: read-out: apparent Kd; compound concentrations:100 nM and 1000 nM (sheet 'Samples'); n = 1.
The subject of experiment [32] is TGFBR1. Particulars: read-out: apparent Kd; compound concentrations:100 nM and 1000 nM (sheet 'Samples'); n = 1.
The subject of experiment [33] is ACOX3. To be noted: read-out: apparent Kd; compound concentrations: 100 nM and 1000 nM (sheet 'Samples'), CATDS: 0.63885197419414497; n = 1.
Experiment [34] deals with FECH. Particulars: read-out: apparent Kd; compound concentrations: 100 nM and 1000 nM (sheet 'Samples'), CATDS: 0.41072954272515799; n = 1.
The test system of experiment [35] is ADCK3. To be noted: read-out: apparent Kd; compound concentrations:100 nM and 1000 nM (sheet 'Samples'); n = 1.
The test system of experiment [36] is NQO2. Particulars: read-out: apparent Kd; compound concentrations:100 nM and 1000 nM (sheet 'Samples'); n = 1.
The mark [37] stands for this setting: compound concentrations:100 nM and 1000 nM (sheet 'Samples').

Turning to `Cl.Cl.c1ccc(-c2cc3ccncc3cc2OC2CCNCC2)cc1.c1ccc(-c2cc3ccncc3cc2OC2CCNCC2)cc1` [GSK1122999D], the potency estimated from few doses was 1160 nM in experiment [1] (setting [37]); 1280 nM in [2]; 287 nM in [3]; 179 nM in experiment [4]; 2030 nM in [5]; 2040 nM in [6]. The potency estimated from few doses in experiment [7] was 1190 nM; in experiment [8], 886 nM.

With `Cc1cccc(-c2nc(Nc3ccncc3)c3ccccc3n2)n1` [GW855857X], the potency estimated from few doses in experiment [1] (setting [37]) is 0.502 nM; in experiment [9] it was 1120 nM; in experiment [10] it was 897 nM; in [11], 1190 nM; in experiment [12] it was 1630 nM; in experiment [13] it was 1470 nM. Also, the potency estimated from few doses in experiment [14] was 75.5 nM; in experiment [15], 3.39 nM; in experiment [16], 6.73 nM; in experiment [17] (setting [37]) it was 590 nM; in [18] it was 1340 nM; in [19] (setting [37]), 855 nM.

As for `Oc1cc(Nc2ccnc3cc(I)ccc23)ccc1F` [GW552771X], the potency estimated from few doses was 1050 nM in [1] (compound concentrations: 100 nM and 1000 nM (sheet 'Samples'), CATDS: 5.5704311303099698E-2); 1220 nM in experiment [20]; 4.54 nM in [21]; 339 nM in [22]; 452 nM in [23]; 1710 nM in experiment [24]. Besides, the potency estimated from few doses in experiment [25] is 1760 nM; in experiment [26], 359 nM; in [27], 109 nM; in [28] it was 2050 nM; in experiment [29] it was 1260 nM; in [17] (compound concentrations: 100 nM and 1000 nM (sheet 'Samples'), CATDS: 0.100310805321257), 204 nM. In addition, the potency estimated from few doses in experiment [30] is 838 nM; in experiment [19] (compound concentrations: 100 nM and 1000 nM (sheet 'Samples'), CATDS: 0.233102504079717), 32.2 nM.

Turning to `Cl.NC(=O)c1ccc(-c2nc(-c3ccccn3)c(-c3ccc4c(c3)OCO4)[nH]2)cc1` [SB-431542-A], the values for the potency estimated from few doses in experiment [1] (setting [37]), in [31] and in experiment [32] were 1140 nM, 731 nM and 946 nM, respectively.

As to `Cc1ccc(NC(=O)c2cccc(C#N)c2)cc1-c1ccc(C(=O)Nc2ccncc2)cc1` [GSK1398463A], the potency estimated from few doses was 513 nM in experiment [33] and 1300 nM in [34].

As for `N#Cc1ccc(-c2cc(-c3c[nH]nc3-c3ccccn3)ccn2)cc1` [GW693028X], the potency estimated from few doses in experiment [1] (setting [37]) is 872 nM; in experiment [35], 671 nM; in [36], 773 nM; in [32], 263 nM.

The values are drawn from PMC11062922 (Nature Chemical Biology, 2023).
